Reference: PubChem BioAssay AID1159580 (chemical genetic matrix, 2015)
About 2,000 (36%) of roughly 5,500 compounds were called active. Another 18% or so got no clear call; they are omitted. No stated cut-off is given here; in the data, active means normalized growth mostly below about 0.91 (no sharp cut-off); inconclusive means no clear call, values can overlap the other calls; inactive means mostly above about 0.92. The list shows a part of the results.

Test: chemical genetic growth profiling, strain panel (AID 1159580);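 further: tested at 20 µM; growth read once vehicle control cultures reached saturation at 30 °C; 1 = growth at the plate median or of vehicle wells; lower values mean less growth of the strain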
Settings: S. cerevisiae deletion strains, growth OD

Measured: normalized growth

COc1cc2c(cc1-c1coc3c4c(c(OC)cc3c1=O)OC(C)(C)C=C4)OCO2
inactive: locus YAL013W, strain DEP1, active compounds read low 0.934 | locus YAL021C, strain ccr4, active compounds read low 0.993 | locus YAL026C, strain drs2, active compounds read low 1.03 | locus YAL030W, strain snc1, active compounds read low 1.03 | locus YBL061C, strain skt5, active compounds read low 1.02 | locus YBR009C, strain hhf1, active compounds read low 0.95 | locus YBR021W, strain FUR4, active compounds read low 1.05 | locus YBR023C, strain chs3, active compounds read low 0.971 | locus YBR171W, strain sec66, active compounds read low 1.03 | locus YBR229C, strain ROT2, active compounds read low 0.994 | locus YBR231C, strain swc5, active compounds read low 1.04 | locus YBR279W, strain paf1, active compounds read low 0.985 | locus YCL011C, strain gbp2, active compounds read low 1 | locus YCL016C, strain dcc1, active compounds read low 0.982 | locus YCL029C, strain bik1, active compounds read low 0.985 | locus YCL061C, strain MRC1, active compounds read low 1.01 | locus YCL069W, strain vba3, active compounds read low 1.05 | locus YCR088W, strain abp1, active compounds read low 1.05 | locus YDL005C, strain med2, active compounds read low 1.04 | locus YDL035C, strain GPR1, active compounds read low 0.998 | locus YDL040C, strain nat1, active compounds read low 1.02 | locus YDL074C, strain BRE1, active compounds read low 0.902 | locus YDL101C, strain DUN1, active compounds read low 0.95 | locus YDL134C, strain PPH21, active compounds read low 0.907 | locus YDL185W, strain tfp1, active compounds read low 1.01 | locus YDL192W, strain arf1, active compounds read low 0.966 | locus YDR001C, strain nth1, active compounds read low 1.04 | locus YDR069C, strain doa4, active compounds read low 1.04 | locus YDR101C, strain arx1, active compounds read low 1 | locus YDR159W, strain sac3, active compounds read low 0.981 | locus YDR162C, strain NBP2, active compounds read low 0.884 | locus YDR297W, strain sur2, active compounds read low 1.02 | locus YDR318W, strain mcm21, active compounds read low 0.964 | locus YDR334W, strain swr1, active compounds read low 1.04 | locus YDR335W, strain msn5, active compounds read low 1.03 | locus YDR388W, active compounds read low 0.986 | locus YDR502C, strain sam2, active compounds read low 0.97 | locus YEL003W, strain gim4, active compounds read low 1.02 | locus YEL037C, strain rad23, active compounds read low 1.04 | locus YEL061C, strain CIN8 (second series), active compounds read low 1.04 | locus YER015W, strain faa2, active compounds read low 0.991 | locus YER016W, strain bim1, active compounds read low 1.03 | locus YER110C, active compounds read low 0.994 | locus YER111C, strain swi4, active compounds read low 0.994 | locus YER155C, strain BEM2 (second series), active compounds read low 0.926 | locus YER155C, strain BEM2, active compounds read low 0.988 | locus YER167W, strain BCK2, active compounds read low 1.01 | locus YFR010W, strain ubp6, active compounds read low 1.07 | locus YGL078C, strain dbp3, active compounds read low 0.983 | locus YGL086W, strain mad1, active compounds read low 0.959 | locus YGL167C, strain pmr1, active compounds read low 1.02 | locus YGL173C, strain kem1, active compounds read low 1 | locus YGL227W, strain vid30, active compounds read low 1.08 | locus YGL240W, strain doc1, active compounds read low 0.984 | locus YGL248W, strain PDE1, active compounds read low 0.929 | locus YGL253W, strain hxk2, active compounds read low 1.01 | locus YGR135W, strain pre9, active compounds read low 0.916 | locus YGR252W, strain gcn5, active compounds read low 0.863 | locus YHR013C, strain ard1, active compounds read low 0.991 | locus YHR027C, strain rpn1, active compounds read low 1.03 | locus YHR030C, strain SLT2, active compounds read low 0.968 | locus YHR079C, strain IRE1 (second series), active compounds read low 0.995 | locus YHR094C, strain hxt1, active compounds read low 1 | locus YHR129C, strain ARP1, active compounds read low 0.959 | locus YHR142W, strain chs7, active compounds read low 0.976 | locus YHR200W, strain rpn10, active compounds read low 0.957 | locus YIL066C, strain RNR3, active compounds read low 0.991 | locus YIL073C, strain SPO22, active compounds read low 0.919 | locus YIL125W, strain kgd1, active compounds read low 0.982 | locus YIR030C, strain dcg1, active compounds read low 1 | locus YJL092W, strain hpr5, active compounds read low 1.04 | locus YJL095W, strain BCK1 (second series), active compounds read low 0.974 | locus YJL095W, strain BCK1, active compounds read low 0.809 | locus YJL115W, strain asf1, active compounds read low 1.04 | locus YJL129C, strain trk1, active compounds read low 1.03 | locus YJL134W, strain LCB3, active compounds read low 1 | locus YJL154C, strain vps35, active compounds read low 1.04 | locus YJL164C, strain tpk1, active compounds read low 0.968 | locus YJL166W, strain qcr8, active compounds read low 0.933 | locus YJL168C, strain set2, active compounds read low 0.985 | locus YJL187C, strain SWE1 (second series), active compounds read low 0.938 | locus YKL009W, strain mrt4, active compounds read low 1.01 | locus YKL068W, active compounds read low 1 | locus YKL085W, strain MDH1 (second series), active compounds read low 1 | locus YKL085W, strain MDH1, active compounds read low 1 | locus YKL160W, strain elf1, active compounds read low 0.927 | locus YKR001C, strain vps1, active compounds read low 0.937 | locus YKR026C, strain gcn3, active compounds read low 1.06 | locus YKR091W, strain srl3, active compounds read low 1.02 | locus YLL001W, strain dnm1, active compounds read low 1.01 | locus YLL026W, active compounds read low 1.04 | locus YLL041C, strain sdh2, active compounds read low 1.03 | locus YLR027C, strain aat2, active compounds read low 0.992 | locus YLR039C, strain RIC1, active compounds read low 0.788 | locus YLR058C, strain SHM2, active compounds read low 0.984 | locus YLR102C, strain apc9, active compounds read low 0.997 | locus YLR221C, strain rsa3, active compounds read low 1.01 | locus YLR258W, strain gsy2, active compounds read low 0.978 | locus YLR268W, strain sec22, active compounds read low 0.998 | locus YLR320W, strain mms22, active compounds read low 0.912 | locus YLR342W, strain FKS1 (second series), active compounds read low 0.936 | locus YLR342W, strain FKS1, active compounds read low 0.968 | locus YLR357W, strain rsc2, active compounds read low 1.12 | locus YLR370C, strain arc18, active compounds read low 0.973 | locus YLR371W, strain rom2, active compounds read low 1.02 | locus YLR384C, strain iki3, active compounds read low 1.03 | locus YML016C, strain PPZ1, active compounds read low 0.987 | locus YML032C, strain rad52, active compounds read low 0.963 | locus YML120C, strain ndi1, active compounds read low 0.971 | locus YML124C, strain tub3, active compounds read low 1 | locus YMR058W, strain fet3, active compounds read low 1 | locus YMR078C, strain ctf18, active compounds read low 0.986 | locus YMR125W, strain sto1, active compounds read low 1.01 | locus YMR129W, active compounds read low 1.03 | locus YMR205C, strain PFK2, active compounds read low 0.919 | locus YMR223W, strain ubp8, active compounds read low 0.928 | locus YMR231W, strain pep5, active compounds read low 1.01 | locus YMR307W, strain GAS1, active compounds read low 0.685 | locus YNL067W, strain RPL9B, active compounds read low 0.956 | locus YNL209W, strain ssb2, active compounds read low 1 | locus YNL248C, strain rpa49, active compounds read low 1.1 | locus YNL250W, strain rad50, active compounds read low 0.972 | locus YNL271C, strain bni1, active compounds read low 0.991 | locus YNL298W, strain CLA4, active compounds read low 0.953 | locus YNL307C, strain MCK1, active compounds read low 0.907 | locus YNL322C, strain KRE1 (second series), active compounds read low 1.04 | locus YNR049C, strain mso1, active compounds read low 1.03 | locus YNR052C, strain pop2, active compounds read low 0.944 | locus YOL006C, strain TOP1, active compounds read low 0.842 | locus YOL012C, strain htz1 0.696 | locus YOL147C, strain pex11, active compounds read low 0.996 | locus YOR001W, strain rrp6, active compounds read low 1.02 | locus YOR061W, strain CKA2, active compounds read low 1.02 | locus YOR069W, strain VPS5, active compounds read low 0.973 | locus YOR070C, strain gyp1, active compounds read low 0.992 | locus YOR080W, strain dia2, active compounds read low 1.04 | locus YOR083W, strain WHI5, active compounds read low 0.959 | locus YOR106W, strain vam3, active compounds read low 0.996 | locus YOR136W, strain idh2, active compounds read low 0.98 | locus YOR144C, strain elg1, active compounds read low 0.993 | locus YOR184W, strain ser1, active compounds read low 0.904 | locus YOR265W, strain rbl2, active compounds read low 1.01 | locus YOR270C, strain vph1, active compounds read low 0.871 | locus YOR290C, strain snf2, active compounds read low 0.948 | locus YOR316C, strain cot1, active compounds read low 0.985 | locus YPL078C, strain atp4, active compounds read low 0.95 | locus YPL106C, strain sse1, active compounds read low 1.05 | locus YPL240C, strain hsp82, active compounds read low 1.04 | locus YPR119W, strain clb2, active compounds read low 0.995 | locus YPR141C, strain kar3, active compounds read low 0.999 | locus YPR163C, strain tif3, active compounds read low 0.986 | locus YPR167C, strain met16, active compounds read low 0.972 | strain wtn01, active compounds read low 0.989
active: locus YDR137W, strain rgp1, active compounds read low 0.654 | locus YDR195W, strain ref2 1.18 [resistant] | locus YDR392W, strain spt3, active compounds read low 0.295 | locus YLR262C, strain YPT6 (second series), active compounds read low 0.681 | locus YLR418C, strain cdc73, active compounds read low 0.798 | locus YNL071W, strain lat1, active compounds read low 0.799 | locus YNL233W, strain BNI4, active compounds read low 0.868 | locus YPL051W, strain arl3, active compounds read low 0.895
